# Results from the supplement of paper PMC11732987, “Enantioselective OTUD7B fragment discovery through chemoproteomics screening and high-throughput optimisation” (Communications Chemistry, 2025).
# A number with no mark means an inactive call.
# Legend:
# Experiment in all cases: log2 ratio of Biotin-Ahx-Ub-VS probe labelling (fragment/DMSO); higher = less target engagement (more negative = stronger competition), active = hit call of the paper (q ≤ 0.05, log2 ratio ≤ -1)
# Settings in all cases: compound concentration: 200 uM; treatment time: 3 h
# USP42 = biological target: T1, USP42 (UniProt Q9H9J4)
# T1 sequence (whole entry): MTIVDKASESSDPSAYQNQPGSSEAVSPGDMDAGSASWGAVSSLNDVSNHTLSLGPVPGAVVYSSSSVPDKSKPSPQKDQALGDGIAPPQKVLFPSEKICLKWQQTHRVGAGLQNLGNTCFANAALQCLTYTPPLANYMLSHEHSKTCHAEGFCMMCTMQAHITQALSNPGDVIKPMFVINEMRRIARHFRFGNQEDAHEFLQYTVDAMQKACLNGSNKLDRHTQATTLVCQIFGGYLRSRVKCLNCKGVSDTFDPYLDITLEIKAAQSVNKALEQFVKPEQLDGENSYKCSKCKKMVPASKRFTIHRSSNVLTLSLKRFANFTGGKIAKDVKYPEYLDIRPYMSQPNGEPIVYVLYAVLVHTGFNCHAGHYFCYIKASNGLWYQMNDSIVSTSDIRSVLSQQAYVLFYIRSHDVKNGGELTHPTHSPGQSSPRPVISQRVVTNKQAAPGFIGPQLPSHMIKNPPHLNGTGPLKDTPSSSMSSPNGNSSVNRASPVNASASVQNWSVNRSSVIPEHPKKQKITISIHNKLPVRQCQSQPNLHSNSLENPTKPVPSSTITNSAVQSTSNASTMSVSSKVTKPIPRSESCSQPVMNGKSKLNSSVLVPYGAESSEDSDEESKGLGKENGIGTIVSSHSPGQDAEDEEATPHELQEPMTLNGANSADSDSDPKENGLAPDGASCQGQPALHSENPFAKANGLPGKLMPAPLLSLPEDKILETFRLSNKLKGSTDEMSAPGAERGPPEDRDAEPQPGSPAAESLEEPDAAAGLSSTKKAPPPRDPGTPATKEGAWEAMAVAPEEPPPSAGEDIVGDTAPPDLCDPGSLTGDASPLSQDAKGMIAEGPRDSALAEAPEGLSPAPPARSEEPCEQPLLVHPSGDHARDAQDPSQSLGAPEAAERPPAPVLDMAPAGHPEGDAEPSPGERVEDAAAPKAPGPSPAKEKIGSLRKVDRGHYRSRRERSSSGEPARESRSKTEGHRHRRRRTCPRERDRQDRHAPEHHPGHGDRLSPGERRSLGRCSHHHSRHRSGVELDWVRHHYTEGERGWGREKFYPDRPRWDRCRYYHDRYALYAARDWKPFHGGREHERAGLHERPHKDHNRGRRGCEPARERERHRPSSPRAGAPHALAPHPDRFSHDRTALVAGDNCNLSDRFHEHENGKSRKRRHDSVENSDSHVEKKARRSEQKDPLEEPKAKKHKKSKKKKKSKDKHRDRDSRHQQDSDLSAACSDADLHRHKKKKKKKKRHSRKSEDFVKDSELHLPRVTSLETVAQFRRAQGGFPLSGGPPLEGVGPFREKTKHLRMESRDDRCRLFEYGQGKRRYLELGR
# Method in brief: (§1)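 HEK293T lysate, 495 µg per sample in Tris/CHAPS/IGEPAL buffer with protease inhibitors, was treated in triplicate with fragment at 200 µM or vehicle for 3 h and then with Biotin-Ahx-Ub-VS at 0.5 µM final for 1 h. Labelled DUBs were NeutrAvidin-enriched, digested with LysC and trypsin, and run by diaPASEF LC-MS/MS. Spectronaut label-free quantities were global-median-normalised, and values are average log2 fragment/vehicle ratios by unpaired t-test on proteins with ≥2 unique peptides.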
# USP46 = USP46 (UniProt P62068)
# Chain of USP46 (P62068 whole entry): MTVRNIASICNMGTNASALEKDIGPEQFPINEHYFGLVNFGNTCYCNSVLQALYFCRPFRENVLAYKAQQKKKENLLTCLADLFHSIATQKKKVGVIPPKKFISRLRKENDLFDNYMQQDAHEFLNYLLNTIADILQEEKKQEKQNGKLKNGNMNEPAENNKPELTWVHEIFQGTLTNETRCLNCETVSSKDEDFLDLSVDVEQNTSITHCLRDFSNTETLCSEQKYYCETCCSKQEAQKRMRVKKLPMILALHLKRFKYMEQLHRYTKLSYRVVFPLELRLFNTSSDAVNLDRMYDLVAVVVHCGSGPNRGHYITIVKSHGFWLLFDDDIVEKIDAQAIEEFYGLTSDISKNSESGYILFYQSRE
# Method in brief: as §1
# USP47 = biological target: T2, USP47 (UniProt Q96K76)
# T2 sequence (whole entry): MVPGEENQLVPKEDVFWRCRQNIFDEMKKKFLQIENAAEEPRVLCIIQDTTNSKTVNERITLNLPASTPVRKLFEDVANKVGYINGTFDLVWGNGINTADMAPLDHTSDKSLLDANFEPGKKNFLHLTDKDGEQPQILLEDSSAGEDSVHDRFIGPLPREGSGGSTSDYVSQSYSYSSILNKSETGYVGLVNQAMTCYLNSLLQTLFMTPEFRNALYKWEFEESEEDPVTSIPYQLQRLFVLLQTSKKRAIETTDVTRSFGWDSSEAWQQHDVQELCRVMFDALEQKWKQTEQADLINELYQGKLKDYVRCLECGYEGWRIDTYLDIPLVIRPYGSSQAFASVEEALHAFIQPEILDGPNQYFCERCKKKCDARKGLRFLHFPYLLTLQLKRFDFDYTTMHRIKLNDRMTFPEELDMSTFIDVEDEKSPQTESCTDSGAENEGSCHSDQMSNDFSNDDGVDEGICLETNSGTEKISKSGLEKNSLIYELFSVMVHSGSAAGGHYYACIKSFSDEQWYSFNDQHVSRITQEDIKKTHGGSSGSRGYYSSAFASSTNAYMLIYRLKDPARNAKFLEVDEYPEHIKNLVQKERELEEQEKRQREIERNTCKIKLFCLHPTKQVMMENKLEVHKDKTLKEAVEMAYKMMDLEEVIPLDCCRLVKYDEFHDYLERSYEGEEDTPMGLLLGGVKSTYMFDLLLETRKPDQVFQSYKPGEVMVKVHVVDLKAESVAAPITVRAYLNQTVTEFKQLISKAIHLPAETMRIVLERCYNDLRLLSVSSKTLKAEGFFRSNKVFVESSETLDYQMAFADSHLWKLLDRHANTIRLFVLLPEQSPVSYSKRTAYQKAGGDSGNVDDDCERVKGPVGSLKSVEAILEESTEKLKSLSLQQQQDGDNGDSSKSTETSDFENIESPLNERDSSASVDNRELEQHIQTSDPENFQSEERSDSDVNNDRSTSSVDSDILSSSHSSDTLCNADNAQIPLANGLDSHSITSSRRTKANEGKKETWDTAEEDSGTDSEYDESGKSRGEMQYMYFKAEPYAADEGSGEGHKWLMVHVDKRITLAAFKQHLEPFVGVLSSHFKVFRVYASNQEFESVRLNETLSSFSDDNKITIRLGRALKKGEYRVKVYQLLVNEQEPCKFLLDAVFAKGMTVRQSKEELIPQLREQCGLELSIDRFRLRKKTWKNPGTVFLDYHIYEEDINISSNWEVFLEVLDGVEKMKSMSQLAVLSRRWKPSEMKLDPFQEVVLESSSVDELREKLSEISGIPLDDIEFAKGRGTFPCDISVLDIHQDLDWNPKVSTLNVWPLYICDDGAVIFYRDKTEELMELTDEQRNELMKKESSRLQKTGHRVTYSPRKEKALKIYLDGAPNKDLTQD
# Method in brief: as §1
# USP48 = biological target: T3, USP48 (UniProt Q86UV5)
# T3 sequence (whole entry): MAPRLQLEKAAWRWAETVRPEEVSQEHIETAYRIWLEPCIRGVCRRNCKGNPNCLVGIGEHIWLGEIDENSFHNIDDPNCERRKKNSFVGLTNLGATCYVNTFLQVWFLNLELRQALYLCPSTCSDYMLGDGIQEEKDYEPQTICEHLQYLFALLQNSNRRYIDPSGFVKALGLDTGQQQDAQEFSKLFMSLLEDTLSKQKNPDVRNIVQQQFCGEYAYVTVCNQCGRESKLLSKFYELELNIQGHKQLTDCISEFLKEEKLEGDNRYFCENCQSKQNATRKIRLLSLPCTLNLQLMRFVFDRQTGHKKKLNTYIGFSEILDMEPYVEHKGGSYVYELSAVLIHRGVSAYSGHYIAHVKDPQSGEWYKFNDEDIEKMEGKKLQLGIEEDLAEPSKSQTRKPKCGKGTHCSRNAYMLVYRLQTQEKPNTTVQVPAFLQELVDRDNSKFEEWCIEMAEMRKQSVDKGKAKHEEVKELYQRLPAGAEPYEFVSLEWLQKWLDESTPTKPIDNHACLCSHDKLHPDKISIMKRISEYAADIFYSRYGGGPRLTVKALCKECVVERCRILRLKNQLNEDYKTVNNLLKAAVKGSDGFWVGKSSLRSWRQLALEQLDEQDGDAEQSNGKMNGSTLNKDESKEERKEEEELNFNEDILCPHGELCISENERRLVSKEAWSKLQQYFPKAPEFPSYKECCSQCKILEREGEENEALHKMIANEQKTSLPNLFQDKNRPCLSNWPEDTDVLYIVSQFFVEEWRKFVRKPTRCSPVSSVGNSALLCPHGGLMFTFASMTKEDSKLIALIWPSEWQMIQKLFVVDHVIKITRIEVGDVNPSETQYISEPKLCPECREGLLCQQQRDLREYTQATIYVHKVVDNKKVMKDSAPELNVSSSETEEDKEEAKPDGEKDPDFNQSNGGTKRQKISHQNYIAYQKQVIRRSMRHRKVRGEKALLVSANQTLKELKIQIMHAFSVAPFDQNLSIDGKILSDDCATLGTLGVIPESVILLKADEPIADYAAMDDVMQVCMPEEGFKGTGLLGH
# Method in brief: as §1
# USP5 = biological target: T4, USP5 (UniProt P45974)
# T4 sequence (whole entry): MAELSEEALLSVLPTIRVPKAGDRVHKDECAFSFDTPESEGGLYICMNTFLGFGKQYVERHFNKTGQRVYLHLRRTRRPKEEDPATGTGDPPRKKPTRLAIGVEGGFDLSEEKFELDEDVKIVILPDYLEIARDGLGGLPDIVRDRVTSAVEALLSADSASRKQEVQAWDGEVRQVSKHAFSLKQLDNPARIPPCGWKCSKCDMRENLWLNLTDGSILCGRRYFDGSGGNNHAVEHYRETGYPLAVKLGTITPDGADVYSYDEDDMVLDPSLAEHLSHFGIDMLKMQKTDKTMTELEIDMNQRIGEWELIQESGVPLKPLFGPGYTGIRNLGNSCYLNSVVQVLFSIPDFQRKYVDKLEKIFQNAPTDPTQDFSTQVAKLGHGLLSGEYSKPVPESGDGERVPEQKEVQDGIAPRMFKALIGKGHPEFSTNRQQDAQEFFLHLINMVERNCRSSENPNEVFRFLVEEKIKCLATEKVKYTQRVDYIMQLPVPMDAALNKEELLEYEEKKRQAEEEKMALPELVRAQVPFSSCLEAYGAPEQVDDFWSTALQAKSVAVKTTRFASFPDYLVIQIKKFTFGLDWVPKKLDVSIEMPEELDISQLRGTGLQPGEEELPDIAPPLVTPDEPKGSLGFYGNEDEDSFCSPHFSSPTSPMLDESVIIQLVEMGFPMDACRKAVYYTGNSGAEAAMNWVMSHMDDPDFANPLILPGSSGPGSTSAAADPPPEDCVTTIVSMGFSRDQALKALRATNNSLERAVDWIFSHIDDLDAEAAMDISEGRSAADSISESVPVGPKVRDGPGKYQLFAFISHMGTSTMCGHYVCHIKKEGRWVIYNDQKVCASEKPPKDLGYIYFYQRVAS
# Method in brief: as §1
# USP54 = USP54 (UniProt Q70EL1)
# Chain of USP54 (Q70EL1 whole entry): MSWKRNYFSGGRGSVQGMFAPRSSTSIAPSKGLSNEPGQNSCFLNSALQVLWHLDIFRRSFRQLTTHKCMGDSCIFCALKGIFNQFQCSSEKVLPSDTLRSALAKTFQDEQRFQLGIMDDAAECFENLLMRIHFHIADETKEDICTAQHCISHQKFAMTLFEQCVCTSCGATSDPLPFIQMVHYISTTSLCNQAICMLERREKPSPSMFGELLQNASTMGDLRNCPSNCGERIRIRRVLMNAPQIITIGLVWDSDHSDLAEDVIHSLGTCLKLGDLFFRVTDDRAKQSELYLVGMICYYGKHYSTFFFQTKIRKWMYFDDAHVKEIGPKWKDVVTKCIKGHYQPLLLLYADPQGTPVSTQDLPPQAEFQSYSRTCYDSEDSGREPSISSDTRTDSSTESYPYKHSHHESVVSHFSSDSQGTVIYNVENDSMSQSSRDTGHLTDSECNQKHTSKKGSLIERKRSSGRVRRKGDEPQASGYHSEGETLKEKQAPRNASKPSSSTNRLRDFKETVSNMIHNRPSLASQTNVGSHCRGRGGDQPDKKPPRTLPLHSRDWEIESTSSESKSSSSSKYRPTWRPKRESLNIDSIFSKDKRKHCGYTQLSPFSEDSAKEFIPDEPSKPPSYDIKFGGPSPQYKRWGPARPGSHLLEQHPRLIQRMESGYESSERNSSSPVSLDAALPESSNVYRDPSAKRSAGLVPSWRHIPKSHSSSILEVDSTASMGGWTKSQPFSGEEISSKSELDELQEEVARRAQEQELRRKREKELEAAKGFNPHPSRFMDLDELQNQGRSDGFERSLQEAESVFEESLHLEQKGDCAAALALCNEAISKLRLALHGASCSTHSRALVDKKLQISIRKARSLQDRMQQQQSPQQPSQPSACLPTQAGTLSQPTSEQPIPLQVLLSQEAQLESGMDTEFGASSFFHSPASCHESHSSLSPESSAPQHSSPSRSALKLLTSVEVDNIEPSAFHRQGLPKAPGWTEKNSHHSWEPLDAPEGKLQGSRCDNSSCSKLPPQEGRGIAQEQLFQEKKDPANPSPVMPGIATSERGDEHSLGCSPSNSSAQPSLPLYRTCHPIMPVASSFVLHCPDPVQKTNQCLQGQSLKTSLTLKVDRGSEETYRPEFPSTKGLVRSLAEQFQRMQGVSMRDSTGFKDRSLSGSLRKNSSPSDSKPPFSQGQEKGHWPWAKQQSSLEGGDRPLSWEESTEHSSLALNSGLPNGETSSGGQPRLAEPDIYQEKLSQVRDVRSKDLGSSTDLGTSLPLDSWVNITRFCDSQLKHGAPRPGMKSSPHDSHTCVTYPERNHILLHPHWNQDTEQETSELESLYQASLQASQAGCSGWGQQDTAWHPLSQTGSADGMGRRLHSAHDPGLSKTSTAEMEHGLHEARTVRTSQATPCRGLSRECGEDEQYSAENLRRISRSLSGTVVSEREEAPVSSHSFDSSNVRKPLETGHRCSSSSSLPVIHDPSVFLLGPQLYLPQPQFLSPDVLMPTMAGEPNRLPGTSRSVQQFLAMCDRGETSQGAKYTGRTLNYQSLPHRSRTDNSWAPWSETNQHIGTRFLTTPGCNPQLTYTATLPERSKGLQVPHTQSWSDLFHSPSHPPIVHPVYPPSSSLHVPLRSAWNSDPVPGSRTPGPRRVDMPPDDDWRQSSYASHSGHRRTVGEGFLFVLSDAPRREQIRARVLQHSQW
# Method in brief: as §1
# USP7 = USP7 (UniProt Q93009)
# Chain of USP7 (Q93009 whole entry, looked up): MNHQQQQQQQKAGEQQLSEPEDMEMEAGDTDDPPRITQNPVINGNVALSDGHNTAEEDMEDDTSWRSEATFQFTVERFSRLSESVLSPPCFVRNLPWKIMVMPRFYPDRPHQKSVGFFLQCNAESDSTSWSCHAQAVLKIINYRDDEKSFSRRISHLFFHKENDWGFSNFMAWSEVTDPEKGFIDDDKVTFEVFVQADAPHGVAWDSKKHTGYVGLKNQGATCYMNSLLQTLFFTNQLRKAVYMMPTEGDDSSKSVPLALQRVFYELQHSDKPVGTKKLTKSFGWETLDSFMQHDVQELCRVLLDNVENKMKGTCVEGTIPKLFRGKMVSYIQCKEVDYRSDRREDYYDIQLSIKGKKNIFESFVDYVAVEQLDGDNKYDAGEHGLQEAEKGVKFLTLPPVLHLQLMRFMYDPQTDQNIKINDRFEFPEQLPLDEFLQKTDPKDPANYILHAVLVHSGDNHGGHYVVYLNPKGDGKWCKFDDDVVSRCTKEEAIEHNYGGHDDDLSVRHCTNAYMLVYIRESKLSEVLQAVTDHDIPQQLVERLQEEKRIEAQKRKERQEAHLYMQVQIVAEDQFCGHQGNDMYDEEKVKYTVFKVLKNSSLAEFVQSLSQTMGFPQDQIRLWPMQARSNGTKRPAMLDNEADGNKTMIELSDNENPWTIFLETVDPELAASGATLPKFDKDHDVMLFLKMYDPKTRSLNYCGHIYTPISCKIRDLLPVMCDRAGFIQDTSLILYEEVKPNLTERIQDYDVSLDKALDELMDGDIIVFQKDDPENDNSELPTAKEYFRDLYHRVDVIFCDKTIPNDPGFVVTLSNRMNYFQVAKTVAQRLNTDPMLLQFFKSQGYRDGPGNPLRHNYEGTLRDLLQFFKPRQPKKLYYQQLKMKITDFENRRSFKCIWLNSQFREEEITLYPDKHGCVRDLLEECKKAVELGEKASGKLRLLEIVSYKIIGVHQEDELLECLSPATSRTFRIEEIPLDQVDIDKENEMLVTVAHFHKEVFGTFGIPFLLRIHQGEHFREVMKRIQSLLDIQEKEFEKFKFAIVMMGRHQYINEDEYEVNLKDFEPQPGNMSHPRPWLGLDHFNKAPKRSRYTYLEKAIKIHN
# Method in brief: as §1
# USP8 = biological target: T5, USP8 (UniProt P40818)
# T5 sequence (whole entry): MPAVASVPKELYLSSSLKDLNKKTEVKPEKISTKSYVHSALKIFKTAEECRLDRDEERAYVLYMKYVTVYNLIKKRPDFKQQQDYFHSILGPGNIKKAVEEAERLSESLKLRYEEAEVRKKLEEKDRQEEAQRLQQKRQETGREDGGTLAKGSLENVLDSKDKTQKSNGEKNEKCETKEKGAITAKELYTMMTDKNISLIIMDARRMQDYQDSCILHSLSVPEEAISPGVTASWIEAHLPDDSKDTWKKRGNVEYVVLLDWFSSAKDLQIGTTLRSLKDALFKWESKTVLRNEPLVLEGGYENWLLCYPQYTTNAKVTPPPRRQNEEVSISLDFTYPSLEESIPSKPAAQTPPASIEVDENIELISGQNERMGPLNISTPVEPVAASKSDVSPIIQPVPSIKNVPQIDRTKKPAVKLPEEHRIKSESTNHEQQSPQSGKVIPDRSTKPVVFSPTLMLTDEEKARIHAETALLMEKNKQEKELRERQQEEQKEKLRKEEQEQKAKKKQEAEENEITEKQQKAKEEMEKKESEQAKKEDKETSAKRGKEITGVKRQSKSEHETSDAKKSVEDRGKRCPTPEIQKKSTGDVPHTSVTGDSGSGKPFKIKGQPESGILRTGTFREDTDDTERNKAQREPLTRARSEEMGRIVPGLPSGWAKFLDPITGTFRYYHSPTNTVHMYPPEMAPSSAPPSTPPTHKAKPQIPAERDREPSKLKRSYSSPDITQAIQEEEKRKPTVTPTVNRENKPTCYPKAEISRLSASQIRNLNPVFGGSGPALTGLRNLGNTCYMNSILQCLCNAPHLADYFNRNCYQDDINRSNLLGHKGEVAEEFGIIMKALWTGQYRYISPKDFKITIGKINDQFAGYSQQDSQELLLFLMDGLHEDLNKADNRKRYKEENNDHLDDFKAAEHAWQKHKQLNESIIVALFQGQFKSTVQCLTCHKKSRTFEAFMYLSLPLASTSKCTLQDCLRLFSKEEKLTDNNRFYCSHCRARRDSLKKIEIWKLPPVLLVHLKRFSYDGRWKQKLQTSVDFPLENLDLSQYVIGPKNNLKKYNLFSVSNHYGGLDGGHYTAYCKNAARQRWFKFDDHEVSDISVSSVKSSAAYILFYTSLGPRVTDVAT
# Method in brief: as §1
structure (smiles),measurement,setting,value
O=C(CCl)N1CCN(C(=O)N2CCCCC2)CC1,log2 ratio of Biotin-Ahx-Ub-VS probe labelling,USP42,0.232
same,log2 ratio of Biotin-Ahx-Ub-VS probe labelling,USP46,-0.637
same,log2 ratio of Biotin-Ahx-Ub-VS probe labelling,USP47,-0.616
same,log2 ratio of Biotin-Ahx-Ub-VS probe labelling,USP48,-0.949
same,log2 ratio of Biotin-Ahx-Ub-VS probe labelling,USP5,-1.13 (active)
same,log2 ratio of Biotin-Ahx-Ub-VS probe labelling,USP54,0.892
same,log2 ratio of Biotin-Ahx-Ub-VS probe labelling,USP7,-1.12 (active)
same,log2 ratio of Biotin-Ahx-Ub-VS probe labelling,USP8,-0.843
